Screens deposited in PubChem BioAssay by several laboratories.
This is a sample that favours compounds with a hit; in the whole collection about 2.8% have one here.
KLK7 zymogen act: proKLK7 (human) activation, primary screen | AID 652039 | activation, % at 7 µM | P49862 | 0.9% of 370,000 active | purified proKLK7, EDANS-DABCYL substrate fluorescence; 100% is mature enzyme control, 0% vehicle;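 active means activation above the mean of all tested compounds plus 3 SD, computed per campaign excluding outliers beyond control limits, cut at about 13% in these data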
GASC-1 inh: blocks human GASC-1 demethylase activity | Q9H3R0 | GST-JMJD2C(1-420) H3K9me3 demethylation, DELFIA europium | inhibition, % at 2.35 µM | 0.069% of 330,000 active | AID 2099;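 active means more than half of a compound's replicate wells show inhibition beyond 50%, single wells judged on their own value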;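 further: signal counts dimethyl H3K9 product captured on neutravidin plate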
Target sequence (Q9H3R0 1-420 limits assumed): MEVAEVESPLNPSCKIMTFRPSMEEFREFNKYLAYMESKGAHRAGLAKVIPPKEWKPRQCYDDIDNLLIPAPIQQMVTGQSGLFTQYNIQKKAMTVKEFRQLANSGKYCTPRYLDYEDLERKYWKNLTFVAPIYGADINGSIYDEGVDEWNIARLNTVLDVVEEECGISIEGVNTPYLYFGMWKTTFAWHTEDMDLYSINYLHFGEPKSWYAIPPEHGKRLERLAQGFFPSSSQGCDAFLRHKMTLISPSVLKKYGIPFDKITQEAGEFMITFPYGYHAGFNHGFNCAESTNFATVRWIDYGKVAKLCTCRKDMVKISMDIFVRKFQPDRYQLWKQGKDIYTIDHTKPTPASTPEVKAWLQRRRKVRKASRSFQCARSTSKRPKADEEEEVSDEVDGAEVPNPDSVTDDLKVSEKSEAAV
PP1 counter: PP1-alpha (human) inhibition in PP5 counter-screen. purified PP1alpha, OMFP fluorescence. inhibition, % at 6.7 µM. 0.9% of 320,000 active. AID 2235;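 active means inhibition above the mean inhibition of all tested compounds plus 3 SD, computed separately for each screening campaign, cut at about 15% in these data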
PG9 Ab binder: binds the HIV-1 gp120 antibody PG9 | TR-FRET gp120-PG9 antibody binding | inhibition, % at 6.7 µM | 0.43% of 360,000 active | AID 624416; in the data active means inhibition above about 8.5%
PP5 inh: PP5 (human) phosphatase inhibition; 0.18% of 320,000 active; P53041; inhibition, % at 6.7 µM; purified PP5c, OMFP substrate fluorescence;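 active means inhibition above the campaign's mean inhibition across all tested compounds plus 3 SD, cut at about 9.5% in these data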
NR1D1 modulator: Rev-erb alpha (human) modulation. P20393. Rev-erbα–FITC-DNA binding, fluorescence polarization, 90 min. activity, % at 10 µM. 0.79% of 370,000 active;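 active means activity above about 14%, limit read from the data; passing the limit was not always enough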
PG9 binder conf: PG9 antibody binding, confirmed; 90% of 1,500 active; shares compounds with PG9 Ab binder; TR-FRET PG9 antibody binding, biochemical; inhibition, % at 6.7 µM; AID 651571; in the data active means inhibition above about 9%
PGV04 Ab binding: PGV04 control antibody binding, counter-screen. AID 651604. 95% of 1,500 active. TR-FRET PGV04 antibody-gp120 binding, biochemical. inhibition, % at 6.7 µM. shares compounds with PG9 Ab binder; in the data active means inhibition above about 9.5%
Hits are given with their value; – = inactive; · = no result given.

SMILES	KLK7 zymogen act	GASC-1 inh	PP1 counter	PG9 Ab binder	PP5 inh	NR1D1 modulator	PG9 binder conf	PGV04 Ab binding
Cc1ccccc1CN1[C@@H](C)[C@H](c2ccccc2)Oc2cccc(N3CCCC3)c2S1(=O)=O	–	·	·	–	·	–	·	·
CCOc1ccc(NC(=O)C2CCCN(S(=O)(=O)c3ccc4[nH]c(=O)ccc4c3)C2)cc1 (stereo not drawn)	–	–	–	11	–	–	38	63
Cc1cc(SCC(=O)NCC2CCCO2)nc2ccccc12 (stereo not drawn)	–	–	–	12	–	–	17	20
CCn1c(Cc2ccccc2)nnc1SCC(=O)Nc1nc2ccccc2s1	–	–	–	17	–	–	29	40
CCCCOCCCNC(=O)C[C@@H]1C[C@]2(C(=O)OCC)CCC3=C2N(CCC3)C1=O	–	·	·	·	·	–	·	·
O=C(O)c1ccccc1N1C(=O)c2cccc3cccc(c23)C1=O	–	–	–	–	–	–	·	·
CCC(CO)Nc1cccc2c1S(=O)(=O)N(Cc1cn(Cc3ccc(Cl)cc3)nn1)Cc1ccccc1O2 (stereo not drawn)	–	·	·	·	·	–	·	·
O=C(NC1CCCC1)[C@@H]1CCCN1C(=O)[C@@H](NC(=O)N1CCOCC1)C1CCCCC1	–	·	·	–	·	–	·	·
O=C1N(Cc2cccc(Cl)c2)C[C@@H]2C[C@@H](c3cccn3-c3cccnc3)N3CCC[C@@]123	–	–	–	17	–	–	10	19
COC(=O)c1cc(C)nc2c1c(C)nn2-c1ccccc1	–	–	–	–	–	–	·	·
S=c1nc(Cc2ccc(Cl)cc2)[nH]c2ccccc12	–	–	–	16	–	–	–	11
OCC1OC(C(N=Nc2ccccc2)=NNc2ccccc2)C(O)C1O (stereo not drawn)	–	·	·	–	·	–	·	·
O=C(O)c1ccccc1NS(=O)(=O)c1ccc2c3c(cccc13)C(=O)N2	–	–	–	–	–	–	·	·
CCC(C(=O)Nc1ccccc1N1CCCC1)c1ccccc1Cl (stereo not drawn)	–	·	·	·	·	–	·	·
COc1cc2c(cc1OC)C(c1c(Cl)cccc1Cl)=NCC2	–	·	·	–	·	–	·	·
Cc1ccc(-c2cc(-c3nnc(SCC(=O)N4c5ccccc5Sc5ccccc54)n3N)[nH]n2)cc1	–	·	·	·	·	–	·	·
Cc1cccc(C)c1NC(=O)CSc1cc(C(=O)c2nccn2C)c2ccccc2n1	–	–	–	14	–	–	41	58
O=C(CCCn1c(SCc2cccc(F)c2)nc2ccccc2c1=O)NCC1CCCO1 (stereo not drawn)	–	–	–	13	–	–	9.5	13
Cc1cc(=O)oc2cc(OCC(=O)NCc3ccccn3)ccc12	–	–	–	–	–	·	·	·
O=C(N[C@H](C(=O)N1CCC[C@H]1C(=O)NC1CCCC1)C1CCCCC1)c1ccco1	–	·	·	–	·	–	·	·
Cc1ccc(-c2cc(-c3ccc(F)cc3)nc(N)c2C#N)o1	–	–	–	–	–	–	·	·
CC1(C)Cc2c(sc3[nH]c(=S)n(Cc4ccccc4)c(=O)c23)CO1	–	–	–	–	–	·	·	·
C=CCn1c(=NC(=O)c2cccs2)sc2cccc(OC)c21	–	–	–	–	–	–	·	·
FC(F)(F)c1nc(=S)c2ccccc2[nH]1	–	·	·	17	·	–	11	9.9
Cc1nc2ccc(Cc3ccc4nc(C)[nH]c4c3)cc2[nH]1	–	–	–	–	–	–	·	·
SMILES	KLK7 zymogen act	GASC-1 inh	PP1 counter	PG9 Ab binder	PP5 inh	NR1D1 modulator	PG9 binder conf	PGV04 Ab binding
COc1cc(NC(=O)C2CCCN(S(=O)(=O)c3ccc4[nH]c(=O)ccc4c3)C2)cc(OC)c1 (stereo not drawn)	–	–	–	–	–	–	·	·
CCn1c(SCc2nc(-c3ccccc3)no2)nnc1-c1ccco1	–	–	–	15	–	–	49	61
CCc1ccccc1NC(=O)CC1S/C(=N\c2nccs2)N(CC)C1=O (stereo not drawn)	–	–	–	15.0	–	–	9.0	12.3
O=C(NCCc1ccccc1)O[C@H]1CC[C@@]23CCCN2C(=O)CCC[C@H]3C1	·	·	·	·	·	–	·	·
O=C(Nc1ccccc1C(=O)Nc1ccccc1)c1ccccc1F	–	–	–	21	–	–	21	28
O=C(O)CCc1ccc(-c2ccc(Br)cc2)o1	–	–	–	29	–	–	37	45
CC(=O)OCC(=O)[C@@]1(O)[C@H](OC(C)=O)CC2C3CCC4=CC(=O)C=C[C@]4(C)[C@@]3(F)[C@@H](O)C[C@@]21C (stereo partly drawn)	·	·	·	·	·	–	·	·
CCc1nc(N)c(C#N)c(-c2cccc3ccccc23)c1C	–	–	–	15	–	–	21	29
Cc1ccc(O)c(N=CC2=C(O)c3ccccc3C2=O)c1	–	–	–	18	–	–	24	31
CC(=O)N1CCN(Cc2cc(=O)oc3ccc4ccccc4c23)CC1	–	·	·	–	·	–	·	·
Cc1cc(SCC(=O)NC2CC2)nc2ccccc12	–	–	·	11	·	–	12	16
O=C(Nc1nc(-c2ccccn2)cs1)c1cc2ccccc2o1	–	–	–	–	–	–	·	·
O=C(Nc1cccc(Cl)c1Cl)C1CCN(c2ncccn2)CC1	–	–	–	9.2	–	–	13	14
C=CCn1c(=S)[nH]c2scc(-c3cccs3)c2c1=O	–	·	·	9.3	·	–	9.8	10
COc1ccc(S[C@]2(C(=O)N3CCCC3)CC(=O)N[C@@H]2c2ccc(OC)cc2)cc1	–	·	·	·	·	–	·	·
COc1ccc(NC(=O)C2CCCN(S(=O)(=O)c3ccc4[nH]c(=O)ccc4c3)C2)cc1 (stereo not drawn)	–	–	–	9.6	–	–	18	26
O=C(C1=C(O)C(=O)N(CCN2CCOCC2)C1c1cccc(F)c1)c1cc2ccccc2o1 (stereo not drawn)	–	–	–	24	–	–	34	45
COc1cc2c(cc1OC)CN(CC(=O)Nc1ccccc1C(=O)NCc1ccccc1)CC2	–	–	–	–	–	–	·	·
CC1(C)CC(=O)C=C(Nc2ccccc2NC(=O)c2cc(F)ccc2F)C1	–	·	·	·	·	–	·	·
O=c1c(Br)c(Br)cnn1-c1ccccc1	–	·	·	13	·	–	18	28
O=C(COC(=O)c1ccccc1O)NNC(=O)c1ccc(Br)cc1	–	·	·	9.5	·	–	13.9	25.2
CN(C)CCNc1ccc(CO)c2sc3ccc(O)cc3c(=O)c12	–	·	·	–	·	–	·	·
CC(C)(C)c1nc(SCC(=O)NC2CCCC2)c2ccccc2n1	–	–	–	9.9	–	–	13	17
CCC(=O)c1cn(CC(=O)O)c2ccccc12	–	–	–	–	–	–	·	·
